The source made the active and inactive calls. How the source made its calls: active means hit-call score of the fitted dose curve at least 0.9, where 1 is the maximum; inactive means score below 0.9.
Legend:
Conditions in all cases: mRNA level, 48 h; actives raise or lower the signal
[1] = read-out: Ezrin (EZR), EZR (gene 7430); assay: LTEA_HepaRG_EZR: Life Technologies and Expression Analysis (LTEA) Assay for Ezrin (EZR) using HepaRG (AID 2283491)
In short: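 Differentiated human HepaRG cells, 48 h after plating, were exposed in serum-free induction medium for 48 hours to eight half-log concentrations up to 100 uM in 0.5% DMSO. EZR mRNA was measured by TaqMan qRT-PCR, normalized to ACTB, GAPDH and POLR2A, and fitted bidirectionally against DMSO.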

[2] = read-out: Cytochrome P450 3A7 (Homo sapiens) (UniProt P24462); assay: LTEA_HepaRG_CYP3A7: Life Technologies and Expression Analysis (LTEA) Assay for CYP3A7 using HepaRG (AID 2283492)
In short: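 Cells were thawed, plated, cultured 48 h, then treated for a further 48 h with chemicals (eight-point half-log series from 100 uM, 0.5% DMSO). RNA was isolated and CYP3A7 expression quantified by qRT-PCR normalised to ACTB, GAPDH and POLR2A.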

CYP3A5 (gene 1577) = assay: LTEA_HepaRG_CYP3A5: Life Technologies and Expression Analysis (LTEA) Assay for CYP3A5 using HepaRG (AID 2283493)
In short: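 Readout was CYP3A5 mRNA by qRT-PCR. HepaRG cultures were exposed for 48 h in serum-free induction medium to chemicals at up to 100 uM, and responses were fitted in both directions relative to DMSO vehicle.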

[3] = read-out: Fatty Acid-Binding Protein 1 (FABP1), FABP1 (gene 2168); assay: LTEA_HepaRG_FABP1: Life Technologies and Expression Analysis (LTEA) Assay for Fatty Acid-Binding Protein 1 (FABP1) using HepaRG (AID 2283494)
In short: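 Values reflect bidirectional concentration-response fitting of FABP1 mRNA change against 0.5% DMSO controls. Human HepaRG cultures received eight half-log doses (top 100 uM) for 48 h; expression quantified by TaqMan qRT-PCR with housekeeping-gene normalization.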

[4] = read-out: Cytochrome P450 4A22 (Homo sapiens) (UniProt Q5TCH4); assay: LTEA_HepaRG_CYP4A22: Life Technologies and Expression Analysis (LTEA) Assay for Cytochrome P450 4A22 (CYP4A22) using HepaRG (AID 2283495)
In short: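 Cryopreserved HepaRG cells, plated and cultured 48 h, then switched to serum-free induction medium and treated 48 h (duplicates, up to 100 uM, half-log steps, 0.5% DMSO). Expression change of CYP4A22 was fitted bidirectionally against vehicle.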

[5] = read-out: Cytochrome P450 7A1 (Homo sapiens) (UniProt P22680); assay: LTEA_HepaRG_CYP7A1: Life Technologies and Expression Analysis (LTEA) Assay for Cytochrome P450 7A1 (CYP7A1) using HepaRG (AID 2283496)
In short: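 Using 0.5% DMSO as vehicle and baseline, chemicals were tested in duplicate over an 8-point range from 100 uM on HepaRG cells for 48 h; qRT-PCR signals were normalised to ACTB, GAPDH and POLR2A.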

[6] = read-out: Glutathione S-Transferase (GSTA2), GSTA2 (gene 2939); assay: LTEA_HepaRG_GSTA2: Life Technologies and Expression Analysis (LTEA) Assay for Glutathione S-Transferase (GSTA2) using HepaRG (AID 2283497)
In short: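 Oxidative-stress marker GSTA2 is quantified by TaqMan qRT-PCR in HepaRG cultures treated 48 h across an eight-point range to 100 uM. Expression is normalized to endogenous controls and compared with 0.5% DMSO vehicle.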

[7] = read-out: Glutamate-cysteine ligase catalytic (GCLC), GCLC (gene 2729); assay: LTEA_HepaRG_GCLC: Life Technologies and Expression Analysis (LTEA) Assay for Glutamate-cysteine ligase catalytic (GCLC) using HepaRG (AID 2283498)
In short: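 Oxidative-stress marker GCLC is measured as mRNA change in human HepaRG liver cells after 48 h chemical treatment in 0.5% DMSO, eight concentrations from 100 uM. Activity is fitted bidirectionally against vehicle.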

[8] = read-out: growth arrest and DNA damage 45 (GADD45G), GADD45G (gene 10912); assay: LTEA_HepaRG_GADD45G: Life Technologies and Expression Analysis (LTEA) Assay for growth arrest and DNA damage 45 (GADD45G) using HepaRG (AID 2283499)
In short: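 Human hepatic HepaRG line treated 48 h with chemicals (eight concentrations, half-log steps from 100 uM); transcript induction or repression of GADD45G scored by qRT-PCR versus DMSO vehicle.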

[9] = read-out: Glutathione S-transferase M3 (GSTM3), GSTM3 (gene 2947); assay: LTEA_HepaRG_GSTM3: Life Technologies and Expression Analysis (LTEA) Assay for Glutathione S-transferase M3 (GSTM3) using HepaRG (AID 2283501)
In short: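 Changes in GSTM3 expression, an oxidative-stress marker, were scored by bidirectional curve fitting against 0.5% DMSO vehicle. Human HepaRG cultures received chemicals for 48 h in duplicate, highest concentration 100 uM with half-log dilutions.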

[10] = read-out: Heat shock 70 kDa protein 1 (HSPA1A), gene 3303; assay: LTEA_HepaRG_HSPA1A: Life Technologies and Expression Analysis (LTEA) Assay for Heat shock 70 kDa protein 1 (HSPA1A) using HepaRG (AID 2283502)
In short: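 An oxidative-stress marker readout: HepaRG cells treated 48 h in duplicate with an eight-point series (highest 100 uM) had HSPA1A mRNA quantified by TaqMan qRT-PCR. Activity was fitted in both directions using 0.5% DMSO as baseline.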

[11] = read-out: Hypoxia-inducible factor 1-alpha (Homo sapiens) (UniProt Q16665); assay: LTEA_HepaRG_HIF1A: Life Technologies and Expression Analysis (LTEA) Assay for Hypoxia-inducible factor 1 (HIF1A) Trancription factor using HepaRG (AID 2283503);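 further: HIF1A transcript by TaqMan qRT-PCR normalized to ACTB GAPDH and POLR2A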
In short: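 Gain- or loss-of-signal HIF1A mRNA changes are fitted against a DMSO baseline. HepaRG cultures receive eight concentrations, highest 100 uM, for 48 h in serum-free induction medium with 0.5% DMSO.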

[12] = read-out: 3-Hydroxy-3-Methylglutaryl-CoA Synthase 2 (HMGCS2), HMGCS2 (gene 3158); assay: LTEA_HepaRG_HMGCS2: Life Technologies and Expression Analysis (LTEA) Assay for 3-Hydroxy-3-Methylglutaryl-CoA Synthase 2 (HMGCS2) using HepaRG (AID 2283504)
In short: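 Expression of HMGCS2 in human HepaRG liver cells is measured by qRT-PCR 48 h after dosing (highest 100 uM, half-log series, 0.5% DMSO). Values come from bidirectional concentration-response fitting with DMSO as baseline.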

HGF (gene 3082) = assay: LTEA_HepaRG_HGF: Life Technologies and Expression Analysis (LTEA) Assay for Hepatocyte Growth Facto (HGF) using HepaRG (AID 2283505)
In short: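 Gain or loss of HGF mRNA in human HepaRG liver cells after 48 h chemical exposure; eight concentrations up to 100 uM with 0.5% DMSO vehicle, quantified by TaqMan qRT-PCR.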

[13] = read-out: Insulin Like Growth Factor 1 (IGF1), IGF1 (gene 3479); assay: LTEA_HepaRG_IGF1: Life Technologies and Expression Analysis (LTEA) Assay for Insulin Like Growth Factor 1 (IGF1) using HepaRG (AID 2283506)
In short: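 Endpoint: IGF1 mRNA change by qRT-PCR, housekeeping-normalized, fitted bidirectionally relative to 0.5% DMSO vehicle. Human HepaRG cells were treated 48 h in serum-free induction medium, eight half-log concentrations topping at 100 uM.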

[14] = read-out: Intercellular Adhesion Molecule 1 (ICAM1), ICAM1 (gene 3383); assay: LTEA_HepaRG_ICAM1: Life Technologies and Expression Analysis (LTEA) Assay for Intercellular Adhesion Molecule 1 (ICAM1) using HepaRG (AID 2283507)
In short: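 Gain or loss of transcript in HepaRG hepatic cells is quantified by qRT-PCR after 48 h chemical exposure (up to 100 uM, half-log steps), with DMSO as baseline.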

[15] = read-out: Insulin-like growth factor-binding protein 1 (IGFBP1), IGFBP1 (gene 3484); assay: LTEA_HepaRG_IGFBP1: Life Technologies and Expression Analysis (LTEA) Assay for Insulin-like growth factor-binding protein 1 (IGFBP1) using HepaRG (AID 2283508)
In short: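 mRNA induction or loss was quantified by qRT-PCR after 48 h chemical exposure of human HepaRG cells, with 0.5% DMSO as vehicle and baseline. Concentration-response over eight points up to 100 uM.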

[16] = read-out: Glutamate-cysteine ligase regulatory (GCLM), GCLM (gene 2730); assay: LTEA_HepaRG_GCLM: Life Technologies and Expression Analysis (LTEA) Assay for Glutamate-cysteine ligase regulatory (GCLM) using HepaRG (AID 2283500)
In short: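 In this multiplexed HepaRG gene-expression assay, GCLM mRNA change after 48 h treatment (8 concentrations, max 100 uM) was scored against DMSO by bidirectional curve fitting.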

[17] = read-out: Interleukin 6 (IL6), IL6 (gene 3569); assay: LTEA_HepaRG_IL6: Life Technologies and Expression Analysis (LTEA) Assay for Interleukin 6 (IL6) using HepaRG (AID 2283509)
In short: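 Changes in IL6 mRNA, up or down relative to 0.5% DMSO controls, were derived from concentration-response curves in human HepaRG cells treated for 48 h at up to 100 uM, with ACTB, GAPDH and POLR2A as normalizers.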

[18] = read-out: Interleukin 6 Receptor (IL6R), IL6R (gene 3570); assay: LTEA_HepaRG_IL6R: Life Technologies and Expression Analysis (LTEA) Assay for Interleukin 6 Receptor (IL6R) using HepaRG (AID 2283510);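 on AC50: TaqMan qRT-PCR signal normalized to ACTB GAPDH and POLR2A housekeeping genes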
In short: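 In this HepaRG screen, test chemicals act on cells for 48 h at up to 100 uM (eight half-log points, duplicate wells). IL6R expression is quantified by qRT-PCR after normalization to ACTB, GAPDH and POLR2A, with DMSO as baseline.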

Measured: AC50

Hypoxia-inducible factor 1-alpha (Homo sapiens), sequence (Q16665 whole entry, looked up): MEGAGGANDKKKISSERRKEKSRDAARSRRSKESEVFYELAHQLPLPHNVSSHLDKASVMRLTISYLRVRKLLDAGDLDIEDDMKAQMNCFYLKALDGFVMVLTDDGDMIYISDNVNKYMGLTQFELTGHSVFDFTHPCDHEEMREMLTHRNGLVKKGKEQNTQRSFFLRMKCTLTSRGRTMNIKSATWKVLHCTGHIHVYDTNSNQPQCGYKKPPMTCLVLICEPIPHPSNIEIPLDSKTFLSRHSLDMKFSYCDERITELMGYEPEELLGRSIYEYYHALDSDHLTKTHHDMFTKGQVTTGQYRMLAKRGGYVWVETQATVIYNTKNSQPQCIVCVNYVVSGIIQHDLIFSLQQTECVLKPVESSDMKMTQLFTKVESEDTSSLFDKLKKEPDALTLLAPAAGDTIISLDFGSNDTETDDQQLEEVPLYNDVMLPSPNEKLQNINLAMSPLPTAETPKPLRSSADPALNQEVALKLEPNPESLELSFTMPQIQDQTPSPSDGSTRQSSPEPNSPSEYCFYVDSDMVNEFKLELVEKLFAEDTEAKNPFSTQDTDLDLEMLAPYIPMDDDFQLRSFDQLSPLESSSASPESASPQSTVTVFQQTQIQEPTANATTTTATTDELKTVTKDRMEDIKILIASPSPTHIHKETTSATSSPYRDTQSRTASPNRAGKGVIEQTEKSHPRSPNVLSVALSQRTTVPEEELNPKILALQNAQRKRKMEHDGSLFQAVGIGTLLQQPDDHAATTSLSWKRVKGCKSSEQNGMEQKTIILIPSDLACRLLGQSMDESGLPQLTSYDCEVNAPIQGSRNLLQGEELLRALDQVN
Cytochrome P450 3A7 (Homo sapiens), sequence (P24462 whole entry, looked up): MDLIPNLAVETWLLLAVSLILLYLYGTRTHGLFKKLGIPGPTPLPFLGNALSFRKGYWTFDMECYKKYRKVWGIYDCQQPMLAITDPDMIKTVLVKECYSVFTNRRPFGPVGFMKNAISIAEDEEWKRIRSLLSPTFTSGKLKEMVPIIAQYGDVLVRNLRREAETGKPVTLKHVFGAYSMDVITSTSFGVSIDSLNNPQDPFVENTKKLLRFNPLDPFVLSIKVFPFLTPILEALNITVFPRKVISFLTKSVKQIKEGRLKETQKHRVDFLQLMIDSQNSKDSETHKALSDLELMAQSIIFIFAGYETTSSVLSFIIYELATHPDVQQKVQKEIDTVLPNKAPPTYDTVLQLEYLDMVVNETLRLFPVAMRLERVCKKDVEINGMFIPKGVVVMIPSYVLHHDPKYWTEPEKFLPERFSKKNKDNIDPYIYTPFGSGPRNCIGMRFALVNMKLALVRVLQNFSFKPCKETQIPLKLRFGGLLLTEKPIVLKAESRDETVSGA

c1ccc(C[n+]2cccc3ccccc32)cc1
active: [1] 14.7 µM | [2] 31.7 µM | [3] 31.7 µM | [4] 22.6 µM | [5] 33.7 µM | [6] 75 µM | [7] 85.9 µM | [8] 43.6 µM | [10] 22.8 µM | [12] 31 µM | [13] 20.7 µM | [14] 70.8 µM | [15] 34.6 µM
inactive: CYP3A5 (gene 1577) | [9] | [11] | HGF (gene 3082)

NC(=O)c1nc(-c2cccc(-c3cc(F)ccc3OCC(F)(F)C(F)(F)F)c2)n[nH]1
active: [3] 50 µM | [4] 9.78 µM | [11] 87.2 µM | [12] 50 µM | HGF (gene 3082) 77.2 µM | [13] 83.2 µM | [15] 78.1 µM | [17] 78.6 µM
not listed: [10] | [18]
inactive: all other assays above

CCCCCCCCCCCC[N+](C)(C)C
inactive: [2] | [4] | [7]
active: [1] 83.7 µM | CYP3A5 (gene 1577) 86.6 µM | [3] 93.9 µM | [5] 85.8 µM | [6] 93.7 µM | [8] 78 µM | [16] 84.1 µM | [9] 93.9 µM | [10] 80.9 µM | [11] 83.3 µM | [12] 95.9 µM | HGF (gene 3082) 90.1 µM | [13] 77.5 µM | [14] 76.4 µM | [15] 84.2 µM | [17] 77.8 µM

Cc1cccc2ccccc12
not listed: [18]
inactive: all other assays above

COCC(C)OCC(C)OCC(C)O (stereo not given)
not listed: [16] | [18]
inactive: all other assays above

O=C(O)c1ccccc1-n1cc(C(=O)O)c(=O)c2cc(Nc3c(F)cc(F)cc3Cl)c(Cl)cc21
active: [2] 3 µM
inactive: all other assays above

CCCCCCCCCCCO
not listed: [16] | [18]
inactive: all other assays above

CCN(Cc1cccnc1)C(=O)c1cccc(Cl)c1[C@]1(C)C(=O)N(Cc2ccc(OC)cc2OC)c2ccc(Cl)cc21
inactive: [1] | CYP3A5 (gene 1577) | [8] | [9] | [11]
active: [2] 24.1 µM | [3] 22.3 µM | [4] 14.4 µM | [5] 22.3 µM | [6] 25.8 µM | [7] 22.4 µM | [16] 20.1 µM | [10] 6.92 µM | [12] 21.8 µM | HGF (gene 3082) 21.9 µM | [13] 14.4 µM | [14] 21.2 µM | [15] 17.5 µM | [17] 24.9 µM | [18] 19.9 µM

CC(O)CC(C)(C)O (stereo not given)
not listed: [18]
inactive: all other assays above

CN(C)C(=O)C1(N2CCCCC2)CCN(CC[C@@]2(c3ccc(Cl)c(Cl)c3)CN(C(=O)c3ccccc3)CCO2)CC1
inactive: CYP3A5 (gene 1577) | [4] | HGF (gene 3082)
active: [1] 60.6 µM | [2] 24.7 µM | [3] 17 µM | [5] 25.2 µM | [6] 22 µM | [7] 88.3 µM | [8] 37.8 µM | [16] 88.3 µM | [9] 27.3 µM | [10] 15.2 µM | [11] 33.1 µM | [12] 68.6 µM | [13] 90.9 µM | [14] 47.2 µM | [15] 21.6 µM | [17] 22.1 µM

CC(C)(C)c1cc(/C=C2\SC(N)=NC2=O)cc(C(C)(C)C)c1O
inactive: [1] | [4] | [16] | [9] | [10]
active: [2] 27.6 µM | CYP3A5 (gene 1577) 93.5 µM | [3] 14.8 µM | [5] 25.2 µM | [6] 91.4 µM | [7] 14.5 µM | [8] 21.5 µM | [11] 68.8 µM | [12] 50 µM | HGF (gene 3082) 24.5 µM | [13] 93.3 µM | [14] 29.9 µM | [15] 85.1 µM | [17] 29.8 µM

OC12N=C(c3ccccc3)SC1Cc1cc(Cl)ccc12 (stereo not given)
active: [2] 59 µM | CYP3A5 (gene 1577) 8.12 µM | [3] 34.4 µM | [4] 63.2 µM | [5] 9.92 µM | [6] 30 µM | [8] 2.05 µM | [16] 25.1 µM | [12] 20 µM | [13] 13.3 µM | [15] 13 µM
inactive: [1] | [7] | [9] | [10] | [11] | HGF (gene 3082) | [14] | [17]

— PubChem BioAssay (EPA / NIEHS)
